Screening results (PubChem BioAssay)
The sample as a whole holds a higher share of hits than the screen did.
Integrin act MD: qHTS for Activators of Integrin-Mediated Alleviation for Muscular Dystrophy; alpha7betagal myoblasts, beta-gal FDG fluorescence, 48 h; Potency, µM (highest dose often 38.3 µM), usual class: activators; 350,000 tested, 0.064% active; AID 624291, 2012; note: nearly all actives have a fitted effect of over 60% in size
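alpha7betagal+/- myoblasts (passage 13, 250/well) treated 48 h at 37C with compounds at 1:260 dilution of DMSO stock. Lysed, then beta-galactosidase activity read as FDG fluorescence (ex 480/em 540) after 30 min, with pre-read for autofluorescence.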
Giardia kill: Small Molecules that selectively kill Giardia lamblia: qHTS; Giardia lamblia trophozoite viability; activity change, % at 7.66 µM, hits read low; 340,000 tested, 0.15% active; AID 540267, 2011; in the data active = activity change below about -80%; inconclusive = between about -30% and that limit;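 note: parasites exposed to compound for two days anaerobically before the ATP read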
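ATP-content bioluminescence gauges trophozoite survival. Cells (100/well) receive compound and incubate anaerobically for 48 hrs at 37 deg C; detection reagent follows for 15-30 min at room temperature.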
Gal4-VP16 FLuc: VP16 counterscreen qHTS for inhibitors of ROR gamma transcriptional activity. Drosophila S2 Gal4-VP16 UAS-luciferase, luminescence, 20 h. Potency, µM (top dose mostly 53.6 µM), actives largely listed as inhibitors. 310,000 tested, 3.5% active;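 note: Gal4-VP16 expression switched on by copper sulfate through the metallothionein promoter; nearly all actives have a fitted effect of over 50% in size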
RORg inh: qHTS for inhibitors of ROR gamma transcriptional activity | AID 2551, 2010 | Drosophila S2 Gal4-RORgamma UAS-luciferase reporter, 20 h | Potency, µM (doses to about 53.6 µM), hits mostly inhibitors | 310,000 tested, 5.4% active | Nuclear receptor ROR-gamma (Mus musculus), P51450; note: nearly all actives have a fitted effect of over 60% in size
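Stable Schneider cell line, Gal4 DNA-binding domain fused to ROR gamma, UAS-luciferase. Cmpd 1 hr RT → CuSO4 700 uM final → 20 hr RT → luciferase reagent 10 min → luminescence.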
ERG Ets-DNA blk: qHTS for Small Molecule Inhibitors of the ERG Ets/DNA interaction; Transcriptional regulator ERG (Homo sapiens), P11308; 370,000 tested, 0.028% active; fluorescence polarization, His-ERG Ets domain / labelled DNA; AID 624246, 2012; Potency, µM (titrated, usually from 76.9 µM), actives largely listed as inhibitors; active = well fitted inhibition curve with a large enough effect in the polarisation, with a control signal flat; inconclusive = small, poorly fitted or top-dose-only effect, or effect the other way, or a change in a side signal; inactive = no such curve, though single readings can be large or run the other way; the % refers to the polarisation;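 note: polarization taken with two DNA probes labelled with fluorescein and Texas red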
Target sequence (P11308 whole entry, looked up, the tested form may be a part): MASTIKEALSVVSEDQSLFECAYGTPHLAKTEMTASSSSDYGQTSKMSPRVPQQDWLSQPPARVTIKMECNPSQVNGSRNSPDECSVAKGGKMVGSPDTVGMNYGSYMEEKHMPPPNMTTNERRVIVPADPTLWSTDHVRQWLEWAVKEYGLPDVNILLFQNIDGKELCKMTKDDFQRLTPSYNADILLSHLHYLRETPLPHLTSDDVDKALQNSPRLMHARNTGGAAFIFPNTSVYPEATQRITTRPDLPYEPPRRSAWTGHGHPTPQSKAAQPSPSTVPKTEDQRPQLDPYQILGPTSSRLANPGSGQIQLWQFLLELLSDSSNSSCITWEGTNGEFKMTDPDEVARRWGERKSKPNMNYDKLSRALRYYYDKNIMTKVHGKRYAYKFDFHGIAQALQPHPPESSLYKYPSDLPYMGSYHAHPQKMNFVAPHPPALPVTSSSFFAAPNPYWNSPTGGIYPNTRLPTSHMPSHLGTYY
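His-tagged ERG Ets domain (1 uM in the protein solution; 300mM KCl, 50mM Tris-HCl, 1mM EDTA, 1mM DTT, pH 7.5) received compound, then a probe mix of 5 nM fluorescein-DNA and 100nM Texas-615-DNA. Fluorescence polarization was read for both dyes.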
Numbers stand for hits; i = inactive; ? = inconclusive; nt = no result given; [ ] = dose if it differs, or a comment. Unless noted, calls come from the whole dose curve; as a rule, active = well fitted curve in the direction sought with a large enough effect; inconclusive = small, poorly fitted or top-dose-only effect, or another doubt; inactive = no such curve, though single readings can be large; an effect the other way counts as inactive or inconclusive.

SMILES	Integrin act MD	Giardia kill	Gal4-VP16 FLuc	RORg inh	ERG Ets-DNA blk
CCOC(=O)CSC1=C(C#N)C(c2ccc(OC)cc2)C2=C(CC(C)(C)CC2=O)N1 (centres undefined)	i	i	20µM	?	i
CC(=O)Nc1ccc(S(=O)(=O)Oc2ccc(N3C(=O)C4CCCCC4C3=O)cc2)cc1 (centres undefined)	i	i	13µM	?	i
Cc1ccsc1/C=N/NC(=O)c1ccncc1	i	i	7.08µM	3.55µM	i
COc1ccc(/C=C/c2cc(C(=O)O)c3ccccc3n2)cc1	i	-93	1.4µM	1.1µM	i
COC(=O)c1ccc(NC(=S)NC2CC3CCC2C3)cc1 (centres undefined)	i	i	?	11µM	i
COc1cc(/C=C2\SC(=S)N(NC(=O)c3ccc(O)cc3)C2=O)ccc1O	i	i	?	11µM	i
Oc1ccc(/C=N/n2c(COc3ccccc3)n[nH]c2=S)cc1O	i	i	i	i	i
O=[N+]([O-])c1ccccc1Nc1c2ccccc2nc2ccccc12	i	i	?	i	i
CCCOc1ccc(-c2nc(SCC(=O)c3ccc(Cl)cc3)n[nH]2)cc1	nt	nt	nt	nt	i
CCNC(=S)/N=C(\N)Nc1nc(C)c2cc(C)ccc2n1	i	i	i	i	i
COc1cccc(-c2cc(C(=O)N3CCN(c4ncccn4)CC3)c3ccccc3n2)c1	i	i	i	?	i
Cc1cccc(NCc2ccc(O)c3ncccc23)c1C	i	i	?	7.9µM	i
C=CCOc1c(Cl)cc(C(=S)N2CCCC2)cc1OCC	i	i	?	13µM	i
COc1ccc(NC(=S)Nc2ncccc2C)c(OC)c1	i	i	10µM	3.16µM	nt
CC(C)(CC(=O)O)CC(=O)N1CCCN(c2nccc(C(F)(F)F)n2)CC1	4µM	i	i	i	i
COc1ccc(C2=NNC(c3cc(Cl)cc4c3OCOC4)C2)c(O)c1 (centres undefined)	nt	nt	i	i	nt
CCCc1ccc(C(=O)NNC(=O)c2ccc(Br)cc2)cc1	i	i	i	i	i
CCOC(=O)c1c(NC(=S)Nc2ccc(Cl)cc2)sc(C)c1C	i	i	i	i	i
Cc1ccc(-n2c(=S)[nH]c3c(oc4ccccc43)c2=O)cc1C	i	i	1.78µM	1.41µM	i
Cc1cc(C(=O)COC(=O)c2ccccc2NCCO)c(C)n1CC1CCCO1 (centres undefined)	?	?	1.58µM	0.794µM	i
COc1ccccc1C(=O)N/C(N)=N/c1nc2ccccc2o1	i	i	?	8.9µM	i
COc1ccc(-c2cc(C(F)(F)F)nc(-n3ccnc3C)n2)cc1	i	i	?	11.2µM	nt
Cc1cc(Nc2ccccc2C)nc(-n2nc(C)cc2C)n1	nt	nt	nt	nt	i
CCCCC(=O)Nc1nnc(C)s1	i	i	i	i	i
COC(=O)CNC(c1ccccc1)c1cc(Br)ccc1NC(=O)CCN1CCOCC1 (centres undefined)	i	i	14µM	?	i
SMILES	Integrin act MD	Giardia kill	Gal4-VP16 FLuc	RORg inh	ERG Ets-DNA blk
CCCn1nnnc1NC(=O)c1ccc2ccccc2c1	i	i	1µM	1.6µM	i
O=c1c2c(-c3cccs3)csc2[nH]c(=S)n1-c1ccccc1	i	i	3.55µM	2.24µM	i
O=C(CSc1nnc(CNC(=O)c2ccco2)o1)Nc1ccccc1	i	i	i	i	i
c1ccc(Nc2nc(-c3ccccn3)cs2)cc1	i	i	10µM	3.5µM	i
CC(=O)Nc1cc2c3ccccc3ccc2c2ccccc12	i	i	nt	nt	nt
CC(=O)Nc1ccc(Nc2nc(C)c([N+](=O)[O-])c(Nc3ccccc3)n2)cc1	i	i	13µM	?	?
CC(C)CC(c1nnnn1Cc1cccs1)N1CCN(c2nc3ccccc3s2)CC1 (centres undefined)	i	i	i	10µM	i
CCn1c(C)cc(C(=O)CN2C(=O)c3ccccc3S2(=O)=O)c1C	i	i	nt	nt	i
Cc1ccccc1OCCCc1c(C)n[nH]c1C	i	i	i	7.1µM	i
Cc1nc(N)sc1-c1csc(Nc2ncccn2)n1	i	i	?	6.31µM	i
O=C(Nc1cccc(NC(=O)c2cccs2)c1)c1ccc([N+](=O)[O-])o1	i	-89	?	i	i
CO/N=C(/C)CCC(=O)OC[C@@H]1O[C@H](c2ccccc2)C=C[C@@H]1Oc1ccc(OC)cc1	nt	nt	i[10 µM]	i[10 µM]	nt
COc1ccccc1CN(Cc1nc2ccccc2c(=O)[nH]1)C(=O)Nc1ccccc1	i	i	?	10µM	i
Nc1c(C(=O)Nc2ccccc2)nnn1-c1ccc2c(c1)OCCO2	i	i	?	10µM	i
N#C/C(=C/c1ccc(N2CCCCCC2)o1)c1ccc(Cl)cc1	i	i	7.1µM	7.1µM	i
Cc1ccccc1OCCCCc1c(C)n[nH]c1C	i	i	13µM	?	i
COc1ccc(OCCn2c(NC(=O)c3ccc(OC)cc3)nc3ccccc32)cc1	nt	nt	nt	nt	i
CCCCC(=O)N(Cc1ccc2c(c1)OCO2)Cc1nc2ccccc2c(=O)[nH]1	i	i	i	11µM	i
COc1ccc(CNCCC(c2ccc(OC(C)C)cc2)C(C)C)cc1OC (centres undefined)	i	i	i	i	i
c1cc(Nc2cccc3nccnc23)c2nccnc2c1	i	i	1.12µM	0.282µM	i
COc1ccc(-n2c(COc3ccc(Cl)cc3Cl)n[nH]c2=S)cc1	i	nt	nt	nt	nt
COC1=CC(=O)C(O)=C/C1=C\C=C\c1ccccc1	nt	nt	13µM	i	nt
Fc1ccc(NC(=S)N/N=C/c2ccc(F)c(F)c2)c(F)c1	i	i	2.5µM	1.1µM	i
CN(C)c1ccc(-c2cncnc2NCc2cccnc2)cc1	nt	nt	i	i	nt
COc1cc2ccccc2cc1C(=O)NC(=S)Nc1nnn(C)n1	?	i	1.1µM	1µM	i
O=C(Nc1cccc(C(=O)O)c1)Nc1ccc2c(c1)OCO2	i	?	11µM	10µM	i
CCOc1ccccc1N1CCN(C(=O)C2CSC3(C)CCC(=O)N23)CC1 (centres undefined)	i	i	nt	nt	i[15.4 µM]
CN1/C(=C\C(=S)NC(=O)c2cccc(Br)c2)C(C)(C)c2ccccc21	i	i	6.3µM	?	i
